Measured values taken from PubChem BioAssay (NCATS).
Records with an inconclusive call do not appear. A number with no mark means an inactive call. Activity calls are given as the source filed them. Calls come from the whole dose curve; as a rule, active = well fitted inhibition curve with a large enough effect; inconclusive = small, poorly fitted or top-dose-only effect; inactive = flat fitted curve, though single readings scatter. Bridge positions count the residues as written; N and C are the ends. Square brackets hold non-standard residues; d marks the D form. Peptide text beside a SMILES is read from it. * marks the point of attachment. Ileψ(thiazoline)Cys = CC[C@H](C)[C@H](N)C1=N[C@H](C(=O)*)CS1; d(aIle) = CC[C@H](C)[C@@H](N)C(=O)O; dOrn = NCCC[C@@H](N)C(=O)O

test system: not listed separately; assay: qHTS profiling for inhibitors of Plasmodium falciparum proliferation (AID 504749); note: nearly all actives have a fitted effect of over 60% in size;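 for activity, negative = inhibition: 0% = DMSO vehicle and full inhibition = artemisinin control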; settings: P. falciparum in erythrocytes, SYBR Green DNA, 72 h; at 12.8 µM (top of the series); parasite line B
In short: (§1)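 Parasite proliferation within erythrocytes, 72 h exposure. Endpoint: SYBR Green I fluorescence after overnight lysis at room temperature. Controls: 0.29 uM artemisinin, DMSO.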
Potency is the fitted concentration of half-maximal effect.

Row | SMILES | activity, negative = inhibition
1 | CN1CCO[C@H](c2ccccc2)c2ccccc2C1 | 0.83%
2 | CCN(CCCCOC(=O)c1ccc(OC)c(OC)c1)[C@@H](C)Cc1ccc(OC)cc1 | -8.1%
3 | C[C@H](C(=O)O)c1cccc(Oc2ccccc2)c1 | 14.9%
4 | CC1(C)[C@@H](OC(=O)CCC(=O)O)CC[C@@]2(C)[C@H]1CC[C@@]1(C)[C@H]2C(=O)C=C2[C@H]3C[C@](C)(C(=O)O)CC[C@]3(C)CC[C@@]21C | 13.4%
5 | CCOC(=O)O[C@@H](C)OC(=O)[C@@H]1N2C(=O)[C@@H](NC(=O)[C@@H](N)c3ccccc3)[C@H]2SC1(C)C | 6.1%
6 | Cc1ccsc1/C=C\C1=NCCCN1C | 9.61%
7 | C#C[C@]1(O)CC[C@@H]2[C@H]3CCC4=CCCC[C@@H]4[C@@H]3CC[C@@]21C | 0.61%
8 | CC[C@H](C)[C@H](N)C1=N[C@H](C(=O)N[C@@H](CC(C)C)C(=O)N[C@@H](CCC(=O)O)C(=O)N[C@@H](C(=O)N[C@H]2CCCCNC(=O)[C@@H](CC(N)=O)NC(=O)[C@@H](CC(=O)O)NC(=O)[C@@H](Cc3cnc[nH]3)NC(=O)[C@@H](Cc3ccccc3)NC(=O)[C@@H]([C@@H](C)CC)NC(=O)[C@@H](CCCN)NC2=O)[C@@H](C)CC)CS1 ({Ileψ(thiazoline)Cys}-LE[d(aIle)]K[dOrn][d(aIle)][dF][dH][dD][dN]; lactam 4-C) | 7.07%
9 | O=C(O)COCCN1CCN([C@@H](c2ccccc2)c2ccc(Cl)cc2)CC1 | 11.4%
10 | CCN(CC)CCOC(=O)[C@@H](Cc1cccc2ccccc12)C[C@@H]1CCCO1 | 10%
11 | CC[C@H](CO)NCCN[C@@H](CC)CO | 5.7%

test system: 3D7; assay: as above; settings: P. falciparum in erythrocytes, SYBR Green DNA, 72 h; series mostly up to 12.8 µM; activity, negative = inhibition: at the top concentration
In short: as §1

Row | SMILES | activity, negative = inhibition | Potency
12 | CN1CCO[C@H](c2ccccc2)c2ccccc2C1 | 2.4% | 
13 | C[C@H](CCC(=O)O)[C@H]1CC[C@@H]2[C@@H]3[C@@H](O)C[C@H]4C[C@@H](O)CC[C@@]4(C)[C@H]3CC[C@@]21C | -5.93% | 
14 | CN(C/C=C\c1ccccc1)Cc1cccc2ccccc12 | -5.67% [at 28.7 µM] | 
15 | CCN(CCCCOC(=O)c1ccc(OC)c(OC)c1)[C@@H](C)Cc1ccc(OC)cc1 | -28.7% | 
16 | C[C@H](C(=O)O)c1cccc(Oc2ccccc2)c1 | 9.49% | 
17 | CC1(C)[C@@H](OC(=O)CCC(=O)O)CC[C@@]2(C)[C@H]1CC[C@@]1(C)[C@H]2C(=O)C=C2[C@H]3C[C@](C)(C(=O)O)CC[C@]3(C)CC[C@@]21C | 3.12% | 
18 | CCOC(=O)O[C@@H](C)OC(=O)[C@@H]1N2C(=O)[C@@H](NC(=O)[C@@H](N)c3ccccc3)[C@H]2SC1(C)C | -9.4% | 
19 | Cc1ccsc1/C=C\C1=NCCCN1C | -2.42% | 
20 | C#C[C@]1(O)CC[C@@H]2[C@H]3CCC4=CCCC[C@@H]4[C@@H]3CC[C@@]21C | -14% | 
21 | CC[C@H](C)[C@H](N)C1=N[C@H](C(=O)N[C@@H](CC(C)C)C(=O)N[C@@H](CCC(=O)O)C(=O)N[C@@H](C(=O)N[C@H]2CCCCNC(=O)[C@@H](CC(N)=O)NC(=O)[C@@H](CC(=O)O)NC(=O)[C@@H](Cc3cnc[nH]3)NC(=O)[C@@H](Cc3ccccc3)NC(=O)[C@@H]([C@@H](C)CC)NC(=O)[C@@H](CCCN)NC2=O)[C@@H](C)CC)CS1 ({Ileψ(thiazoline)Cys}-LE[d(aIle)]K[dOrn][d(aIle)][dF][dH][dD][dN]; lactam 4-C) | 6.23% | 
22 | O=C(O)COCCN1CCN([C@@H](c2ccccc2)c2ccc(Cl)cc2)CC1 | -2.55% | 
23 | CCN(CC)CCOC(=O)[C@@H](Cc1cccc2ccccc12)C[C@@H]1CCCO1 | -4.78% | 
24 | Clc1ccc([C@H](Cn2ccnc2)OCc2c(Cl)cccc2Cl)c(Cl)c1 |  | 2510 nM (active)
25 | CC[C@H](CO)NCCN[C@@H](CC)CO | 1.11% | 

test system: 7G8; assay: as above; settings: P. falciparum in erythrocytes, SYBR Green DNA, 72 h; series mostly up to 12.8 µM; activity, negative = inhibition: at the top concentration
In short: as §1

Row | SMILES | activity, negative = inhibition | Potency
26 | CN1CCO[C@H](c2ccccc2)c2ccccc2C1 | -7.03% | 
27 | C[C@H](CCC(=O)O)[C@H]1CC[C@@H]2[C@@H]3[C@@H](O)C[C@H]4C[C@@H](O)CC[C@@]4(C)[C@H]3CC[C@@]21C | -4.19% | 
28 | CCC(=O)OCC(=O)[C@@]1(OC(=O)CC)[C@H](C)C[C@@H]2[C@@H]3[C@H]([C@@H](O)C[C@@]21C)[C@]1(C)C=CC(=O)C=C1C[C@@H]3Cl |  | 1000 nM (active)
29 | CC1(C)[C@@H](OC(=O)CCC(=O)O)CC[C@@]2(C)[C@H]1CC[C@@]1(C)[C@H]2C(=O)C=C2[C@H]3C[C@](C)(C(=O)O)CC[C@]3(C)CC[C@@]21C | 8.6% | 
30 | CCOC(=O)O[C@@H](C)OC(=O)[C@@H]1N2C(=O)[C@@H](NC(=O)[C@@H](N)c3ccccc3)[C@H]2SC1(C)C | -21.9% | 
31 | Cc1ccsc1/C=C\C1=NCCCN1C | 2.35% | 
32 | Cc1cccc(CN2CCN([C@@H](c3ccccc3)c3ccc(Cl)cc3)CC2)c1 |  | 3550 nM (active)
33 | C#C[C@]1(O)CC[C@@H]2[C@H]3CCC4=CCCC[C@@H]4[C@@H]3CC[C@@]21C | -25.8% | 
34 | CC[C@H](C)[C@H](N)C1=N[C@H](C(=O)N[C@@H](CC(C)C)C(=O)N[C@@H](CCC(=O)O)C(=O)N[C@@H](C(=O)N[C@H]2CCCCNC(=O)[C@@H](CC(N)=O)NC(=O)[C@@H](CC(=O)O)NC(=O)[C@@H](Cc3cnc[nH]3)NC(=O)[C@@H](Cc3ccccc3)NC(=O)[C@@H]([C@@H](C)CC)NC(=O)[C@@H](CCCN)NC2=O)[C@@H](C)CC)CS1 ({Ileψ(thiazoline)Cys}-LE[d(aIle)]K[dOrn][d(aIle)][dF][dH][dD][dN]; lactam 4-C) | -0.723% | 
35 | Clc1ccc([C@H](Cn2ccnc2)OCc2c(Cl)cccc2Cl)c(Cl)c1 |  | 1580 nM (active)
36 | C[C@@H](CNC1CCCCC1)OC(=O)c1ccccc1 |  | 891 nM (active)
37 | CC[C@H](CO)NCCN[C@@H](CC)CO | 10.1% | 
